# The supplement of paper PMC10338343
# ± gives the standard deviation.
# Tested on: MILI (PIWIL2) piRISC loaded with L1MC piRNA (26 nt)
# Experiment: pre-steady-state target cleavage rate (min^-1); guide: L1MC piRNA 5'p-UAACUAAAUACUAUGCAAGCUGUAGG; MIWI and MILI are mouse PIWI proteins and EfPiwi is from a freshwater sponge; tags in brackets are library labels; higher = faster piRNA-guided slicing of the target
# Conditions: auxiliary factor: 500 nM mouse GTSF1
# Description: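 Cleave-'n-Seq: a library of target RNAs (target site embedded in constant flanks, ACAGCATTCCGCGTTAGTGATATCCG... 5' flank; DNA-blocked outside the site) at 0.1 nM was incubated with 1 nM active mouse MILI or MIWI piRISC (synthetic 5'-monophosphorylated piRNA guide) with or without 500 nM mouse GTSF1 at 33 °C for 1 min to 16 h. Uncleaved targets were sequenced and normalised to non-target controls, and the pooled three trials were fitted to a burst-and-steady-state model to give the pre-steady-state cleavage rate (min^-1; k3 is constrained to at most 1e-4). Sequence is the target site only; target names encode pairing extent (gX:gY) and contiguous / 1-mismatch / 2-mismatch / bulge geometry. Fits with R² ≤ 0 are excluded.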
row,Sequence,pre-steady-state target cleavage rate
1,UCCUGGAUGAGCUUGCAUACUAAUUAGUUA,0.0128 ± 0.0042
2,UCCUGGAUCAGCUUGCAUAGUAUUUAGUAUA,0.233 ± 0.021
3,UCCUGGUACAGCUUGCAUAGUAUUUAUGUUA,0.147 ± 0.036
4,UCCUGGAUGAGCCUUGCAUAGUAUUUAGUUA,0.16 ± 0.02
5,UCCUGGUACAGCUUGCAUAGUAUUAGUUA,0.327 ± 0.053
6,UCCUGGAUGUGGAUGCAUAGUAUUUAGUUA,0.092 ± 0.012
7,UCCUGGAUCUAGCUUGCAUAGUAUUUAGUUA,0.193 ± 0.021
8,UCCUCCUACAGCUAGCAUUGUAUUUAGUUA,0.184 ± 0.013
9,UCCUCCUACAGCUUGCAUACUAUUAAGUUA,0.0631 ± 0.019
10,UCCUCGUACAGCUUGGAUAGUAUUUAGUUA,0.265 ± 0.012
11,UCCUGGAUGAGCUUGCACAGUAUUUAGUUA,0.172 ± 0.014
12,UCCUGGAACAGCAAGCAUAGUAUUUAGUUA,0.275 ± 0.018
13,UCCUGCAACACCUUGCAUAGUAUUUAGUUA,0.192 ± 0.026
14,UCCUGGAUGUGCUUGCCUAGUAUUUAGUUA,0.0942 ± 0.011
15,UCCUGGAACAGGUUGCAUAGUAAUUAGUUA,0.206 ± 0.017
16,UCCUGGAUGAGCAUGGAUAGUAUUUAGUUA,0.189 ± 0.019
17,UCCUGCUUGAGCUUGCAUAGUAUUUUCAAA,0.0372 ± 0.013
18,UCCUGGAUCACCUAGCAUAGUAUUUAGUUA,0.17 ± 0.025
19,UCCUGGUACUGCUUGGAUAGUAUUUAGUUA,0.179 ± 0.029
20,UCCUCCUACAGCUUGCAAAGUUUUUAGUUA,0.0169 ± 0.0064
21,UCCUGCUACAGCUUGCAUAGUAUUUUCAUA,0.151 ± 0.044
22,UCCUGGUUCAGCUUGCUUAGUAUUUAGUUA,0.199 ± 0.017

# Same assay, conditions: auxiliary factor: none (no GTSF1)
row,Sequence,pre-steady-state target cleavage rate
1,UCCUGGAUCAGCUUGCAUAGUAUUUAGUAUA,0.00809 ± 0.0032
2,UCCUGGUACAGCUUGCAUAGUAUUUAUGUUA,0.0114 ± 0.0044
3,UCCUGGAUGAGCCUUGCAUAGUAUUUAGUUA,0.0071 ± 0.0027
4,UCCUGGUACAGCUUGCAUAGUAUUAGUUA,0.00515 ± 0.003
5,UCCUGGAUGUGGAUGCAUAGUAUUUAGUUA,0.00877 ± 0.0027
6,UCCUGGAUCUAGCUUGCAUAGUAUUUAGUUA,0.00722 ± 0.0025
7,UCCUCCUACAGCUAGCAUUGUAUUUAGUUA,0.00496 ± 0.0019
8,UCCUCGUACAGCUUGGAUAGUAUUUAGUUA,0.00962 ± 0.0023
9,UCCUGGAUGAGCUUGCACAGUAUUUAGUUA,0.00869 ± 0.0031
10,UCCUGGAACAGCAAGCAUAGUAUUUAGUUA,0.00588 ± 0.0024
11,UCCUGCAACACCUUGCAUAGUAUUUAGUUA,0.00568 ± 0.0027
12,UCCUGGAUGUGCUUGCCUAGUAUUUAGUUA,0.012 ± 0.003
13,UCCUGGAACAGGUUGCAUAGUAAUUAGUUA,0.0075 ± 0.0018
14,UCCUGGAUGAGCAUGGAUAGUAUUUAGUUA,0.0105 ± 0.0024
15,UCCUGGAUCACCUAGCAUAGUAUUUAGUUA,0.00435 ± 0.0029
16,UCCUGGUACUGCUUGGAUAGUAUUUAGUUA,0.00767 ± 0.0042
17,UCCUCCUACAGCUUGCAAAGUUUUUAGUUA,0.00334 ± 0.0023
18,UCCUGGUUCAGCUUGCUUAGUAUUUAGUUA,0.0104 ± 0.003
